Screening data as filed in PubChem BioAssay.
B2AR ag: beta2AR agonists driving receptor internalization, primary screen, cell-based, FAP fluorogen, flow cytometry; Am2.2-beta2AR cells; response, % (concentration not given with the values); 340,000 compounds, 0.43% hits;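 active = response above a set limit, near 3 SD of response in nonfluorescent compounds, cut at about 42% in these data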
NTR1 ag: agonists of human NTR1, primary screen, imaging, U2OS cells, beta-arrestin-GFP, high content | NTR1-U2OS beta-arrestin-GFP spot imaging, agonist mode | activation, % at 20 µM | 330,000 compounds, 0.17% hits | AID 493036, 2011;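 active = activation at or above 40% of the spot to cytoplasm intensity ratio, with at least 20 cells analyzed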
HTR2A ag: mouse Htr2a agonists via beta-arrestin recruitment, primary screen, cell-based, luminescence. 5-hydroxytryptamine receptor 2A (Mus musculus), P35363. CHO-K1 mHTR2A beta-arrestin complementation; percent of 30 µM serotonin response. activation, % at 7.6 µM. 360,000 compounds, 0.66% hits. AID 624169, 2012;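 active = activation above a run cutoff, the mean activation of all tested compounds plus 3 SD, cut at about 14% in these data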
ABHD5-PLIN5 inh: ABHD5-PLIN5 interaction inhibitors, primary screen, cell lysate, split luciferase complementation, luminescence; Perilipin-5 (Homo sapiens) + 1-acylglycerol-3-phosphate O-acyltransferase ABHD5 (Homo …; 360,000 compounds, 0.78% hits; inhibition, % at 4 µM; Split G. princeps luciferase complementation, 4 h;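 active = inhibition above the mean inhibition across every tested compound plus 3 SD, cut at about 22% in these data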
Exocytosis inh: LAMP-1 surface exposure blockers, TALL-104 cells – cell-based, flow cytometry, MLPCN library, primary screen; 360,000 compounds, 0.66% hits; inhibition, % at 10 µM; TALL-104 LAMP-1 surface exposure; cells stimulated with thapsigargin and PMA;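 active = inhibition above about 55%, limit read from the data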
ABHD5-PLIN5 conf: ABHD5-PLIN5 interaction inhibitors, confirmation, biochemical, luminescence; shares compounds with ABHD5-PLIN5 inh; inhibition, % at 4 µM; 2,200 compounds, 67% hits; AID 651612, 2012; in the data active = inhibition above about 23%
HNF4 split-luc: HNF4 dimerization inhibitors, counter-screen for ABHD5-PLIN5 interaction inhibitor project, biochemical, split-luciferase complementation, luminescence | shares compounds with ABHD5-PLIN5 inh | inhibition, % at 4 µM | 2,200 compounds, 77% hits;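 active = mean inhibition across replicate wells exceeding the computed hit threshold, cut at about 13% in these data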;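 note: light from luciferase halves that rejoin when HNF4 fusion proteins dimerize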
Large screens that a line does not name were inactive (follow-up assays come after a bar, where shown). Shown are actives, neighbours in structure and some others; about 2.3% of the full set was active somewhere.

NCCCCCc1cn(CC(=O)NCCCCCCCCCCC(=O)N2CCNCC2)nn1	ABHD5-PLIN5 inh 93 | ABHD5-PLIN5 conf inactive | HNF4 split-luc inactive
C[N+]1=C(/C=C/Nc2ccccc2Cl)C(C)(C)c2ccccc21	none
O=S(=O)(/N=S1\CC=CCN1S(=O)(=O)c1ccccc1)c1ccccc1 (configuration not stated)	ABHD5-PLIN5 inh 92 (no result: NTR1 ag) | ABHD5-PLIN5 conf inactive | HNF4 split-luc 85
COc1cc(CN(C)CC2CCCN(CCc3ccc(F)cc3)C2)c(Cl)cc1O (configuration not stated)	none
COc1ccc(C[C@@H]2OC3(C=CC(=O)C=C3)O[C@H]2Cc2ccc(OC)cc2)cc1	B2AR ag 52, ABHD5-PLIN5 inh 100, Exocytosis inh 96 (no result: NTR1 ag) | ABHD5-PLIN5 conf 104 | HNF4 split-luc 108
CSc1nc(=O)[nH]nc1Sc1ccccc1	ABHD5-PLIN5 inh 33 (no result: B2AR ag, NTR1 ag) | ABHD5-PLIN5 conf 48 | HNF4 split-luc 53
CCSc1ccc([C@@H]2[C@@H]3C(=O)N(CC)C(=O)[C@@H]3[C@]3(C(=O)OC)CCCCN23)cc1	none
CSCC[C@H](NC(=O)Cc1c(C)c2cc3c(C)c(C)oc3cc2oc1=O)C(=O)N[C@@H](C(=O)O)c1ccccc1	none (no result: B2AR ag, NTR1 ag)
O=C(N1CCCCC1)C1(S(=O)(=O)c2ccccc2)CC=CC1	ABHD5-PLIN5 inh 33 | ABHD5-PLIN5 conf inactive | HNF4 split-luc inactive
O=C(CCN1CCCC1Cc1ccccc1)c1ccc2c(c1)OCCO2 (configuration not stated)	ABHD5-PLIN5 inh 28, Exocytosis inh 100 | ABHD5-PLIN5 conf 25 | HNF4 split-luc 87
O=C1Nc2ccccc2/C1=C/c1ccccc1F	ABHD5-PLIN5 inh 26.8 | ABHD5-PLIN5 conf 44.1 | HNF4 split-luc 40.6
Nc1nc(CN2CCN(Cc3ccccc3)CC2)nc(Nc2ccccc2)n1	none
O=C(CSc1n[nH]c(-c2ccccc2)n1)NC(=O)NCc1ccco1	ABHD5-PLIN5 inh 23 (no result: NTR1 ag) | ABHD5-PLIN5 conf inactive | HNF4 split-luc inactive
CC(=O)Nc1cccc(C(=O)/C=C/c2ccc(F)cc2)c1	B2AR ag 54, ABHD5-PLIN5 inh 68 | ABHD5-PLIN5 conf 88 | HNF4 split-luc 80
O=C(Nc1ccccc1N1CCOCC1)c1cccc(NS(=O)(=O)c2ccc(F)c(F)c2)c1	none
CCOC(=O)c1c(-c2ccc(C)cc2)csc1NC(=O)c1cccc(N2C(=O)CCC2=O)c1	none
CC(C)(C)NC(=O)C(c1cccc2ccccc12)n1c(=O)c(-c2ccco2)nc2ccccc21 (configuration not stated)	ABHD5-PLIN5 inh 67 (no result: B2AR ag, NTR1 ag) | ABHD5-PLIN5 conf 69 | HNF4 split-luc 13
Cc1ccc(C(=O)NC(=S)Nc2nc(-c3cccc([N+](=O)[O-])c3)cs2)c(Cl)c1	none
COc1ccc(C(C)(C)C)cc1NC(=O)COC(=O)c1ccc([N+](=O)[O-])o1	none
O=C(COc1ccccc1/C=C\c1[nH]c(=O)[nH]c(=O)c1[N+](=O)[O-])Nc1ccccc1	ABHD5-PLIN5 inh 30 (no result: NTR1 ag) | ABHD5-PLIN5 conf 87 | HNF4 split-luc 84
Cc1c(NC(=O)CSc2nnc(-c3ccccc3F)o2)c(=O)n(-c2ccccc2)n1C	none (no result: B2AR ag, NTR1 ag)
Cc1ccc(C2=Nc3ccccc3SC(c3cccc([N+](=O)[O-])c3)C2)cc1 (configuration not stated)	ABHD5-PLIN5 inh 59 | ABHD5-PLIN5 conf inactive | HNF4 split-luc 73
